697 NFkB inh: inhibitors of the PMA/ionomycin-induced NF-kB reporter in 697 B cells. 697 B-cell NF-kB luciferase reporter, 16 h. inhibition, % at 4 µM. actives 0.33% (n = 330,000). AID 435022; in the data active = inhibition above about 35%
Mdm2-MdmX inh: disrupts the human Mdm2-MdmX interaction; SaOS-2 split-luciferase Mdm2/MdmX complementation, luminescence; inhibition, % at 8 µM; actives 3% (n = 330,000);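 active = inhibition of at least 50% at 8 µM in the primary screen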
Target sequence (O15151 whole entry, looked up): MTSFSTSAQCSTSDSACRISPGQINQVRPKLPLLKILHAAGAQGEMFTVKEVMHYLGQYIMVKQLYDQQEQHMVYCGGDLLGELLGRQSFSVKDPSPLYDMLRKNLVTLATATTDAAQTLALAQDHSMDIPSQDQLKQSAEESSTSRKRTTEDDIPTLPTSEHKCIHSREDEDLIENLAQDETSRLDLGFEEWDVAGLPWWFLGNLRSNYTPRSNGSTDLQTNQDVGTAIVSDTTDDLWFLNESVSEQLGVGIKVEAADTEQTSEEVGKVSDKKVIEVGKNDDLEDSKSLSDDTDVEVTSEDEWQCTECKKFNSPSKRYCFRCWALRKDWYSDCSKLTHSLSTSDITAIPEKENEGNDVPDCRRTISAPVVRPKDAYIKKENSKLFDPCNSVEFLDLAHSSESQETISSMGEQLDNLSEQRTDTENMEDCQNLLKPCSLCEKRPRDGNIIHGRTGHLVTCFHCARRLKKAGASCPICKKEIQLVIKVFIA
Target sequence (Q00987 whole entry, looked up): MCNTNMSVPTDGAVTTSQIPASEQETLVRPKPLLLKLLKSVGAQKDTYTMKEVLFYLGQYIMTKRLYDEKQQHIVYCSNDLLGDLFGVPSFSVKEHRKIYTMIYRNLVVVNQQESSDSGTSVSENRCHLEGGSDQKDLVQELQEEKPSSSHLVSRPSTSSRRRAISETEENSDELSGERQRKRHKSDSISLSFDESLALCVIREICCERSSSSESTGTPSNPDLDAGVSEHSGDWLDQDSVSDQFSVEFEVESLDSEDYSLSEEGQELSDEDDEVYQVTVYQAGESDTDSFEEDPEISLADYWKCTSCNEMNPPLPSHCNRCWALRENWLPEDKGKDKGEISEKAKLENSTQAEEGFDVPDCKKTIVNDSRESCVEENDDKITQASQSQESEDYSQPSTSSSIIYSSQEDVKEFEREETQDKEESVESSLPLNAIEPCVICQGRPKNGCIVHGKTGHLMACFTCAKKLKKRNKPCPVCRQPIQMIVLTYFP
CSC inhib: blocks cancer stem cells; cancer stem cell-like cells viability, luminescence; actives 1.1% (n = 300,000); inhibition, % at 7.5 µM; in the data active = inhibition above about 75%; tested in HMLE shEcad cells
Jurkat NFkB inh: lowers PMA/ionomycin-induced NF-kB signal in Jurkat cells. PMA/ionomycin-induced NF-kB luciferase reporter, luminescence. inhibition, % at 4 µM. actives 0.53% (n = 330,000); in the data active = inhibition above about 50%
aSyn UTR inh: MLPCN primary screen, SNCA 5' untranslated region; actives 0.82% (n = 300,000); alpha-synuclein 5'UTR reporter, inhibitor activity; inhibition, % (tested at 7.5 µM); in the data active = inhibition above about 60%;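 also: H4 neuroglioblastoma cells stably carrying SNCA 5'UTR luciferase fusion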
Gli-Sufu block: antagonists of Gli-Sufu signaling | Sufu-KO-LIGHT fibroblasts, Gli luciferase reporter luminescence | inhibition, % at 5 µM | actives 0.74% (n = 340,000) | AID 588413;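 active = inhibition above about 55%, limit read from the data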
Jurkat NFkB conf: lowers PMA/ionomycin-induced NF-kB signal in Jurkat cells. shares compounds with Jurkat NFkB inh. Jurkat NF-kB luciferase, 16 h. inhibition, % at 4 µM. actives 27% (n = 2,700). AID 435020;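 active = inhibition reaching about 45% at 4 µM in either replicate, limit read from the data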
697 NFkB conf: inhibitors of the PMA/ionomycin-induced NF-kB reporter in 697 B cells, retest; actives 35% (n = 2,000); AID 449746; shares compounds with 697 NFkB inh; 697 B-cell NF-kB luciferase, 16 h; inhibition, % at 4 µM; in the data active = inhibition mostly above about 28%, no sharp cut-off; inactive = mostly below about 22%
Mdm2-MdmX conf: human Mdm2/MdmX binding inhibition, confirmed; AID 489028; inhibition, % at 8 µM; shares compounds with Mdm2-MdmX inh; actives 55% (n = 10,000); luminescent assay; in the data active = inhibition above about 40%
FLuc counter: full-length luciferase inhibition in Mdm2/MdmX counter-screen | shares compounds with Mdm2-MdmX inh | inhibition, % at 8 µM | AID 504607 | SaOS-2 full-length luciferase counterscreen, luminescence | actives 77% (n = 6,200);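 active = mean inhibition at 8 µM reaching about 37%, which flags the compound as non-specific, limit read from the data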;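 also: p53-null SaOS-2 cells with luciferase driven by a doxycycline-inducible promoter; compound on cells about two nights before reading with doxycycline added after day one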
Each line names hits and unclear results; the compound was inactive in the other large screens (follow-up assays come after a bar, where shown). An excerpt weighted towards active compounds, which were near 4.5% of everything screened.

CCn1c(CC(=O)Nc2ccc(F)cc2)nnc1SCC(=O)Nc1nnc(C)s1	none (no result: Gli-Sufu block)
O=S(=O)(Nc1ccc(Br)cn1)c1ccc2ccccc2c1	none
CN1CCCN(c2ncnc3scc(-c4ccc(F)cc4)c23)CC1	none
COc1ccc(CCNc2cc(N3CCN(C(=O)c4ccccc4F)CC3)ccc2[N+](=O)[O-])cc1OC	Mdm2-MdmX inh 53, Jurkat NFkB inh 58 | Jurkat NFkB conf 67 | Mdm2-MdmX conf inactive | FLuc counter 79
COc1cccc2c1C(=O)c1c(O)c3c(c(O)c1C2=O)C[C@@](O)(C(=O)CO)C[C@@H]3O[C@H]1C[C@H](N)[C@H](O)[C@H](C)O1	697 NFkB inh 94, Mdm2-MdmX inh 99, Jurkat NFkB inh 90, aSyn UTR inh 109 | Jurkat NFkB conf 89 | 697 NFkB conf 77 | Mdm2-MdmX conf 99 | FLuc counter inactive
Nc1nnnn1/N=C/c1cc(Br)ccc1O	none
CCCOc1ccc(/C=N/Nc2ccccn2)cc1OC	none (no result: CSC inhib) | Jurkat NFkB conf inactive
CCOC(=O)C(C)Oc1cccc2c(=O)n(CC(=O)NCc3ccco3)ccc12 (stereo not drawn)	Mdm2-MdmX inh 51, Jurkat NFkB inh 57, aSyn UTR inh 73 | Jurkat NFkB conf inactive | Mdm2-MdmX conf 58 | FLuc counter 63
N#Cc1cc2c(nc1SCc1nc3ccccc3[nH]1)CCC2	none (no result: Gli-Sufu block) | Jurkat NFkB conf inactive
Cc1oc2c(c1C(=O)NCc1cccnc1)C(=O)c1ccccc1C2=O	Mdm2-MdmX inh 99, CSC inhib 101, Jurkat NFkB inh 88, aSyn UTR inh 107, Gli-Sufu block 80 | Jurkat NFkB conf 84 | Mdm2-MdmX conf 98 | FLuc counter inactive
CCOC(=O)CSc1nc(-c2ccncc2)ccc1C#N	none | Jurkat NFkB conf inactive
Cn1ncc2c(O/N=C(\N)c3ccc(C(F)(F)F)cc3)ncnc21	Mdm2-MdmX inh 98, Jurkat NFkB inh 78 | Jurkat NFkB conf inactive | Mdm2-MdmX conf 46 | FLuc counter inactive
Oc1ccc2ccccc2c1/C=N/Nc1nnc(-c2ncc[nH]2)c2ccccc12	Mdm2-MdmX inh 81, CSC inhib 100, Jurkat NFkB inh 71, aSyn UTR inh 102, Gli-Sufu block 63 | Jurkat NFkB conf 77 | Mdm2-MdmX conf 83 | FLuc counter 55
O=C(O)c1cc(S(=O)(=O)O)cc(Nc2c3ccccc3nc3ccccc23)c1O	none
COC(=O)c1ccc(-c2ccc(Cl)cc2)nc1C	none (no result: CSC inhib) | Jurkat NFkB conf inactive
O=C(CN1C(=O)NC2(CCCC2)C1=O)NCc1ccccc1	none (no result: aSyn UTR inh, Gli-Sufu block)
O=C(CSC(=S)N1CCOCC1)Nc1ncc2c(n1)CC(c1ccco1)CC2=O (stereo not drawn)	none
COc1ccc(CNC(=O)c2c(C)oc3c2C(=O)c2ccccc2C3=O)cc1	Mdm2-MdmX inh 81, CSC inhib 100, Jurkat NFkB inh 60, aSyn UTR inh 103, Gli-Sufu block 64 | Jurkat NFkB conf 59 | Mdm2-MdmX conf 84 | FLuc counter 54
COc1ccc(-c2nc(-c3cccc(C)c3)nc(N3CCN(C)CC3)c2C#N)cc1	Mdm2-MdmX inh 66, Jurkat NFkB inh 51, aSyn UTR inh inconclusive | Jurkat NFkB conf inactive | Mdm2-MdmX conf 74 | FLuc counter 57
CN(C)Cc1ccc(-c2nc3cccc4c3n2CCNC4=O)cc1	Mdm2-MdmX inh 58, Jurkat NFkB inh 57 | Jurkat NFkB conf inactive | Mdm2-MdmX conf inactive | FLuc counter 71
COc1ccc(Cl)cc1NC(=O)CN(C)C(=O)c1cc2ccccc2cc1O	none
Nc1cccc2nc3ccccc3cc12	Mdm2-MdmX inh 58, Jurkat NFkB inh 62, aSyn UTR inh 101 (no result: CSC inhib) | Jurkat NFkB conf inactive | Mdm2-MdmX conf 78 | FLuc counter inactive
